Molecules are shown by their SMILES. Unmarked numbers belong to inactive results. The source made the active and inactive calls.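 The calls were made as follows, unless noted: active = mean inhibition above 46.68%, the untreated control wells mean plus 3 SD; inactive = the rest.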

For the first test, the target named is Nuclear receptor coactivator 1 (Homo sapiens) (UniProt Q15788). Put plainly: NCOA1 GAL4-fusion reporter inhibition – cell-based, luminescence, quadruplicate, confirmation (AID 588820).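 Also: 0% = DMSO wells and 100% = gossypol 36 µM treated wells.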 The conditions noted are these: HEK293 GAL4-SRC1 luciferase reporter, at 3.6 µM, hits give high values. A general note: A reporter such as luciferase makes a cellular process visible.
Sequence of Nuclear receptor coactivator 1 (Homo sapiens) (Q15788 whole entry, looked up, the tested form may be a part): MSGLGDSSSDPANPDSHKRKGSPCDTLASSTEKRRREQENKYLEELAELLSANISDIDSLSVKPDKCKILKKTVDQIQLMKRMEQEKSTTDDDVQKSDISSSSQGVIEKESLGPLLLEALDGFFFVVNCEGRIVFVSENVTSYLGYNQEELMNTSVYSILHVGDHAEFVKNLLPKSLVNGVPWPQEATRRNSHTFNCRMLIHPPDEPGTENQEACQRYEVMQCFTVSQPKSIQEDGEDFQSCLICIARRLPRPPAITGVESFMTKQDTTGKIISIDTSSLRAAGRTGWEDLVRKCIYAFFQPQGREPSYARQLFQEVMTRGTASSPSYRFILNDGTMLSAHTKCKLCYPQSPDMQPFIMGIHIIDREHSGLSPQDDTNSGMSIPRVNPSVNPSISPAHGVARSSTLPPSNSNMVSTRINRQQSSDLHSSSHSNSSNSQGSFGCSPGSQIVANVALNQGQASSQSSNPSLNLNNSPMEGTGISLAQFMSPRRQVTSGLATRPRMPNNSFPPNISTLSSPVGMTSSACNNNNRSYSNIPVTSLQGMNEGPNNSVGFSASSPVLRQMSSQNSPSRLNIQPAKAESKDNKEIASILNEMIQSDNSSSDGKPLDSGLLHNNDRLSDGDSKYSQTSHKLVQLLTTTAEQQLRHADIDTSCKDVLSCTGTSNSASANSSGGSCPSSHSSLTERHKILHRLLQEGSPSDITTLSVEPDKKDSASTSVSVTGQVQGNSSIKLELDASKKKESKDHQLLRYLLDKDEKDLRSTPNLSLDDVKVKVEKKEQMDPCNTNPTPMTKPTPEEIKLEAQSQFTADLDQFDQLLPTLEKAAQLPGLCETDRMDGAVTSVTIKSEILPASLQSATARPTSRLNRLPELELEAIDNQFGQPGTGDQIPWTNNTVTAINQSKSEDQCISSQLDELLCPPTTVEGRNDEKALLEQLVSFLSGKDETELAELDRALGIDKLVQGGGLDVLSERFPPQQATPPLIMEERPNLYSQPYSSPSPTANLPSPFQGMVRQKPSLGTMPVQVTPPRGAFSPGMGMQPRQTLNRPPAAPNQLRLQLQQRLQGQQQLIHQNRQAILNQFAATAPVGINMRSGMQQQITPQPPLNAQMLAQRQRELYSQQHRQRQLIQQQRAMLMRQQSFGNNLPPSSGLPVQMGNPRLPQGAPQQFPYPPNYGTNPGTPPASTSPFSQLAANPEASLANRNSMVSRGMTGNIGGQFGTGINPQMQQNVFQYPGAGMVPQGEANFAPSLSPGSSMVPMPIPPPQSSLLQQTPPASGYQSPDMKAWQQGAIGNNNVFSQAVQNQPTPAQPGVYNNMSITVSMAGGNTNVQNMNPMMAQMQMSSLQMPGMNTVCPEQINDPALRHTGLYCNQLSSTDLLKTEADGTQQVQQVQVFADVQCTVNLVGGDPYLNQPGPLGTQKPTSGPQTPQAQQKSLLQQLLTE
What is called inhibition is the change of the read-out against control, counted positive when it falls. Take `O=C(COc1ccccc1O)NNc1ccccc1`: the inhibition is -12.2%.
Same read-out and setting: as for `CC(=O)N1CCN(c2ncnc3ccccc23)CC1`, the figure is 45.1%; as for `CCCCC(=O)NC(c1cccs1)c1cc(Cl)c2cccnc2c1O` (stereo not given), 27.5%; as for `c1nc(NCc2ccc3c(c2)OCO3)c2cc(-c3ccoc3)ccc2n1`, 54.8% (active).
On the same count and under the same terms, as for `CC(=O)c1cccc(NC(=O)Nc2cccnc2)c1`, the figure is 58% (active).
With `COc1ccc2[nH]c3c(c2c1)CCNC3=O`, the inhibition was 62.3% (active).
On to `O=C(N/N=C/c1cc(O)ccc1Br)c1cccnc1`, for which the inhibition was 19.8%.
Consider `Cn1c(Sc2ccc(Cl)cc2)c(C=O)c2ccccc21`, for which the inhibition was 60% (active).
The same measure, in the same setting: to `CC1CCN(Cc2c(C(=O)N/N=C/c3ccccc3O)nnn2-c2nonc2N)CC1` belongs 64.4% (active).
With `CC(C)n1cc(/C=C/c2cc[n+](C)cc2)c2ccccc21`, the inhibition is 16.8%.
For `COc1cccc(-c2ccc3ncnc(NCc4ccc5c(c4)OCO5)c3c2)c1`, the inhibition was 45.2%.
On the same count and under the same terms, to `Clc1ccc(-c2csc3ncnc(NCCN4CCOCC4)c23)cc1` belongs 46.6%.
Consider `O=C(N/N=C/c1cc(Cl)cc(Cl)c1O)c1ccncc1`, for which the inhibition was 30.7%.
Still for that read-out and setting: to `Cc1cc(=O)[nH]c(NN=Cc2cc(Br)ccc2O)n1` belongs 51.2% (active); to `C#CCN(C[C@@H]1[C@@H](OC(=O)NCCCCCC)[C@@H](OC(=O)NCCCCCC)Cn2c(=O)ccc(=O)n21)S(=O)(=O)c1ccc(C)cc1`, 23.8%.
Take `COc1cc(C(=O)N/N=C(\c2ccccc2)c2ccccn2)cc(OC)c1OC`: the inhibition was 28.5%.
On to `CN(C)/C=C/C(=O)c1ccc2noc(-c3ccccc3)c2c1`, for which the inhibition is 41.3%.
As to `CCOC(=O)N=Nc1c2ccccc2c2nc3no[nH]c3nc12`, the inhibition is 88.3% (active).
Still for that read-out and setting: as for `O=C(NNC1=Nc2cccc3cccc1c23)c1ccccc1Br`, the figure is 14.2%; as for `CCOc1cc(C(N)=O)cc(Br)c1OCC`, 43.4%; as for `c1ccc2c(-c3cncc4ccccc34)cncc2c1`, 36.4%.
On the same count and under the same terms, as for `COc1ccc(-c2c[n+]3c(n2-c2ccccc2)CCCCC3)cc1`, the figure is 17.3%.
For `COc1ccc(C(=O)Cn2c(C(C)=O)nc3ccccc32)cc1`, the inhibition is -13.6%.
On to `CCCCCCCCCn1c2c(c(=N)c3c1CCC3)CCC2`, for which the inhibition is 71.4% (active).
On the same count and under the same terms, to `COC(=O)c1cc2c(n1S(=O)(=O)c1ccc(C)cc1)C(=O)C(=O)c1[nH]cc(C(=O)OCc3ccccc3)c1-2` belongs 81.9% (active).
For `O=C(NCc1ccc(Cl)cc1)c1csc(-c2cccnc2)n1`, the inhibition was 10.2%.
Regarding `Cc1nc(N)c(CC(Br)CBr)c(Cl)n1` (stereo not given), the inhibition was 44.4%.
Same read-out and setting: as for `O=C(Nc1nc(-c2ccccc2)cs1)c1ccc(N2CCOCC2)c([N+](=O)[O-])c1`, the figure is 15.3%.
The same measure, in the same setting: as for `NC(=O)C(C(=O)/C=C/c1ccc(Cl)cc1)=C1SCCS1`, the figure is 30.9%.
The same measure, in the same setting: to `CCc1ccc(-c2cc(C(F)(F)F)n3nc(C(=O)Nc4cnn(Cc5ccc(C)cc5)c4)cc3n2)s1` belongs -3.69%; to `O=C(CNS(=O)(=O)Cc1ccccc1)NNc1ccccc1`, 12.8%; to `CN(CC1CCCO1)S(=O)(=O)c1ccc(C(=O)Nc2nc3cc4c(cc3s2)OCO4)cc1` (stereo not given), 0.14%.
In the case of `CCCN(CCC)c1nc(-c2ccccn2)nc2ccccc12`, the inhibition was 30.2%.
Regarding `CCCCC(=O)OCC(=O)C1(O)Cc2c(O)c3c(c(O)c2C(OC2CC(NC(=O)C(F)(F)F)C(O)C(C)O2)C1)C(=O)c1c(OC)cccc1C3=O` (stereo not given), the inhibition was 29.3%.
As to `Cc1cc(/C=C2\Cc3ccccc3C2=O)c(C)n1-c1ccccc1`, the inhibition was 20.5%.
The same measure, in the same setting: as for `COc1cccc2nc3c(C(=O)NCCN(C)C)cccc3cc12`, the figure is 46.5%; as for `Cc1ccc(C(=O)NCCn2cc(SCC(=O)Nc3nnc(C)s3)c3ccccc32)cc1`, -32.5%; as for `CCN(CC)CCCNc1ccc2ncn3c4ccc(O)cc4c(=O)c1c23`, 47.9% (active).
In the case of `O=C(Nc1cccnc1)c1ccc(C(=O)Nc2cccnc2)cc1`, the inhibition was 23.3%.
Turning to `Cn1nnnc1N=N/C(=N/Nc1ccccc1)c1ccccc1`, the inhibition was 55.5% (active).

System in a further test: not listed separately
Description: repression of VP16-driven luciferase reporter – cell-based, luminescence, high throughput, counter-screen for SRC1 inhibitor project (AID 588824; in the data active = inhibition above about 25%). The conditions noted are these: cell-based VP16 transactivation luciferase luminescence; at 3.6 µM; hits give high values.
For the compound `O=C(COc1ccccc1O)NNc1ccccc1`, the inhibition is 29.2% (active).
For `CC(=O)N1CCN(c2ncnc3ccccc23)CC1`, the inhibition is 26.3% (active).
On the same count and under the same terms, as for `CCCCC(=O)NC(c1cccs1)c1cc(Cl)c2cccnc2c1O` (stereo not given), the figure is 49.9% (active).
Same read-out and setting: as for `c1nc(NCc2ccc3c(c2)OCO3)c2cc(-c3ccoc3)ccc2n1`, the figure is 45.4% (active).
Still for that read-out and setting: to `CC(=O)c1cccc(NC(=O)Nc2cccnc2)c1` belongs 33.6% (active).
Take `COc1ccc2[nH]c3c(c2c1)CCNC3=O`: the inhibition was 33.7% (active).
On the same count and under the same terms, as for `O=C(N/N=C/c1cc(O)ccc1Br)c1cccnc1`, the figure is 39.3% (active); as for `Cn1c(Sc2ccc(Cl)cc2)c(C=O)c2ccccc21`, 37% (active); as for `CC1CCN(Cc2c(C(=O)N/N=C/c3ccccc3O)nnn2-c2nonc2N)CC1`, 56.8% (active).
As to `CC(C)n1cc(/C=C/c2cc[n+](C)cc2)c2ccccc21`, the inhibition is 30.3% (active).
Same read-out and setting: as for `COc1cccc(-c2ccc3ncnc(NCc4ccc5c(c4)OCO5)c3c2)c1`, the figure is 30% (active); as for `Clc1ccc(-c2csc3ncnc(NCCN4CCOCC4)c23)cc1`, 31.8% (active).
On to `O=C(N/N=C/c1cc(Cl)cc(Cl)c1O)c1ccncc1`, for which the inhibition was 33.7% (active).
Same read-out and setting: to `Cc1cc(=O)[nH]c(NN=Cc2cc(Br)ccc2O)n1` belongs 64.8% (active); to `C#CCN(C[C@@H]1[C@@H](OC(=O)NCCCCCC)[C@@H](OC(=O)NCCCCCC)Cn2c(=O)ccc(=O)n21)S(=O)(=O)c1ccc(C)cc1`, 33.4% (active); to `COc1cc(C(=O)N/N=C(\c2ccccc2)c2ccccn2)cc(OC)c1OC`, 21.9%.
Consider `CN(C)/C=C/C(=O)c1ccc2noc(-c3ccccc3)c2c1`, for which the inhibition is 33.7% (active).
In the case of `CCOC(=O)N=Nc1c2ccccc2c2nc3no[nH]c3nc12`, the inhibition is 92.4% (active).
Still for that read-out and setting: as for `O=C(NNC1=Nc2cccc3cccc1c23)c1ccccc1Br`, the figure is 17.2%; as for `CCOc1cc(C(N)=O)cc(Br)c1OCC`, 21.6%; as for `c1ccc2c(-c3cncc4ccccc34)cncc2c1`, 28% (active).
As for `COc1ccc(-c2c[n+]3c(n2-c2ccccc2)CCCCC3)cc1`, the inhibition was 30.1% (active).
Regarding `COc1ccc(C(=O)Cn2c(C(C)=O)nc3ccccc32)cc1`, the inhibition is -8.2%.
Same read-out and setting: as for `CCCCCCCCCn1c2c(c(=N)c3c1CCC3)CCC2`, the figure is 84.8% (active); as for `COC(=O)c1cc2c(n1S(=O)(=O)c1ccc(C)cc1)C(=O)C(=O)c1[nH]cc(C(=O)OCc3ccccc3)c1-2`, 93.2% (active); as for `O=C(NCc1ccc(Cl)cc1)c1csc(-c2cccnc2)n1`, 7.38%.
Regarding `Cc1nc(N)c(CC(Br)CBr)c(Cl)n1` (stereo not given), the inhibition is 28.9% (active).
Same read-out and setting: to `O=C(Nc1nc(-c2ccccc2)cs1)c1ccc(N2CCOCC2)c([N+](=O)[O-])c1` belongs 64.8% (active); to `NC(=O)C(C(=O)/C=C/c1ccc(Cl)cc1)=C1SCCS1`, 33.8% (active); to `CCc1ccc(-c2cc(C(F)(F)F)n3nc(C(=O)Nc4cnn(Cc5ccc(C)cc5)c4)cc3n2)s1`, 7.47%.
With `O=C(CNS(=O)(=O)Cc1ccccc1)NNc1ccccc1`, the inhibition is 16.3%.
The same measure, in the same setting: to `CN(CC1CCCO1)S(=O)(=O)c1ccc(C(=O)Nc2nc3cc4c(cc3s2)OCO4)cc1` (stereo not given) belongs 39.8% (active); to `CCCN(CCC)c1nc(-c2ccccn2)nc2ccccc12`, 29.9% (active).
As for `CCCCC(=O)OCC(=O)C1(O)Cc2c(O)c3c(c(O)c2C(OC2CC(NC(=O)C(F)(F)F)C(O)C(C)O2)C1)C(=O)c1c(OC)cccc1C3=O` (stereo not given), the inhibition is 16.3%.
The same measure, in the same setting: to `Cc1cc(/C=C2\Cc3ccccc3C2=O)c(C)n1-c1ccccc1` belongs -2.62%; to `COc1cccc2nc3c(C(=O)NCCN(C)C)cccc3cc12`, 32.7% (active); to `Cc1ccc(C(=O)NCCn2cc(SCC(=O)Nc3nnc(C)s3)c3ccccc32)cc1`, -0.04%.
Same read-out and setting: to `CCN(CC)CCCNc1ccc2ncn3c4ccc(O)cc4c(=O)c1c23` belongs 49.9% (active); to `O=C(Nc1cccnc1)c1ccc(C(=O)Nc2cccnc2)cc1`, 20.4%; to `Cn1nnnc1N=N/C(=N/Nc1ccccc1)c1ccccc1`, 32.8% (active).

These data come from PubChem BioAssay.
